The list is not random: actives were taken first. Their share in the collection is about 31%.
CYP2C19 activ – increases human CYP2C19 enzyme activity. 96,000 tested, under 10 active. P33261. activation factor at 5 µM. AID 1025. recombinant CYP2C19, luciferin-H EGE luminescence; hits give high values; 0 = fully inhibited enzyme, 1 = untreated enzyme;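 active means activation factor of at least 2 at 5 µM in the primary screen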;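 further: 0 = wells with 2.5 mM tranylcypromine and 1 = vehicle-only wells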
Target sequence (P33261 whole entry, looked up): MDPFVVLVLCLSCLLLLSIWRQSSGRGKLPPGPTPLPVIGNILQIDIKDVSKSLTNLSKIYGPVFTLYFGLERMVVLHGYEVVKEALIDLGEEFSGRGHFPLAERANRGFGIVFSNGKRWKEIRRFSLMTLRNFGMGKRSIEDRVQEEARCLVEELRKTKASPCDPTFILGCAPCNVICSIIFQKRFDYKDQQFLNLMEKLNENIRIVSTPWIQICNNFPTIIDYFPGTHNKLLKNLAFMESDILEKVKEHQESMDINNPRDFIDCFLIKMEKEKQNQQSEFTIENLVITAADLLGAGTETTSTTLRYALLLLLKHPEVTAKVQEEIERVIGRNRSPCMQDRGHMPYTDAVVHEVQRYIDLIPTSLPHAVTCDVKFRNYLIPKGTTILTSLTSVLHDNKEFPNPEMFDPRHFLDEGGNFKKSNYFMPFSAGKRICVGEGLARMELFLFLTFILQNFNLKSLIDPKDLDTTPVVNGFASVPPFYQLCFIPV
CYP2C19 inh – inhibitors of human CYP2C19; P33261; CYP2C19 Supersomes, luciferin-H EGE luminescence, 30 min; inhibition, % at 5 µM; 96,000 tested, 21% active; AID 778;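 active means CYP2C19 inhibition above a set limit at 5 µM in the primary screen, cut at about 50% in these data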;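 further: plate controls were negative control wells for no effect and 2.5 mM tranylcypromine positive control for full effect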
CYP2C9 inh – human CYP2C9 inhibition; CYP2C9 Supersomes, luciferin-H conversion, luminescence; inhibition, % at 5 µM; 96,000 tested, 20% active; AID 777;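 active means blocking of liver enzyme CYP2C9 beyond about 50% at 5 µM, limit read from the data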
CYP2C9 activ – CYP2C9 (human) activation | 96,000 tested, 1.4% active | activation factor at 5 µM | AID 1024 | recombinant CYP2C9, luciferin-H conversion, luminescence; hits give high values; factor 1 = untreated enzyme, 0 = blocked | P11712;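 active means activation factor of 2 or more for CYP2C9 at a 5 µM dose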;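 further: 0 = sulfaphenazole-blocked wells and 1 = vehicle-only wells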
Numbers without * were called inactive.

SMILES	CYP2C19 activ	CYP2C19 inh	CYP2C9 inh	CYP2C9 activ
Cc1cccc2sc(NC(=O)CSCc3ccccc3)nc12	0.9	14	22	0.8
COC(=O)c1sc(S(=O)(=O)Nc2ccc3cn[nH]c3c2)c(C(=O)OC)c1C	0.5	52*	92*	0.1
Cc1ccc(Cn2c(=O)cc(C(=O)O)c3ccccc32)cc1	1.1	-7	2	1
Cc1ccc2c(c1)nnn2C1CCN(S(C)(=O)=O)CC1	0.7	31	12	0.9
O=c1c2ccccc2nc2n1CCCCN2	0.9	11	16	0.8
Cc1csc(=Nc2ccc(S(=O)(=O)N3CCOCC3)cc2)n1Cc1ccco1	0.9	12	64*	0.4
CCCn1c(CNS(=O)(=O)c2ccc(C)cc2)nc2ccccc21	0.6	36	-23	1.2
CC(C)OC(=O)CC(=O)CSc1nc2c(cc1C#N)CCCCCC2	0.5	47	63*	0.4
CCN1CCN(c2ncnc3c2sc(=S)n3-c2ccccc2)CC1	0.9	10	12	0.9
Cc1cnc(NC(=O)CSc2ccccc2)s1	0.7	32	16	0.8
O=C1CC(C(F)(F)C(F)(F)C(F)(F)C(F)F)=Nc2ccccc2N1	0.4	60*	20	0.8
COc1ccc(CCN2C(=NC(=O)CC(C)C)SC3CS(=O)(=O)CC32)cc1 (stereo not given)	0.2	82*	56*	0.4
COc1cccc(-n2nnnc2SCC(=O)Nc2ccc3c(c2)OCCO3)c1	0.9	10	14	0.9
CCCCn1nc(NC(=O)c2cccs2)c2cc3cc(OC)ccc3nc21	0.8	17	64*	0.4
O=C1c2cccnc2C(O)N1C1CCCCC1 (stereo not given)	1	3	7	0.9
CC(C)CCNC(=O)NC(=O)CSc1nnc(-c2ccccc2F)n1N	0.6	44	54*	0.5
O=C(NC1CCCc2ccccc21)C1CCCN(S(=O)(=O)c2cnc[nH]2)C1 (stereo not given)	0.1	92*	60*	0.4
CC(C)CCNC(=O)Cn1cc2c(n1)CCCCC2	0.9	6	49	0.5
Cc1cc(C(F)F)n2ncc(C(=O)NCCc3ccccc3Cl)c2n1	0.3	74*	10	0.9
Cc1ccc(NC(=O)c2cccc3c2-c2ccccc2C3=O)cc1C	0.2	84*	68*	0.3
N#Cc1cc(C(=O)c2cc(Br)ccc2O)cn(C2CC2)c1=O	0.5	51*	11	0.9
COC(=O)c1cccc(NC(=O)CN(c2ccc3c(c2)OCO3)S(C)(=O)=O)c1C	0.1	90*	71*	0.3
CCOc1cc(NC(=S)Nc2cccc(OC)c2)c(OCC)cc1NC(=O)C(C)C	1	4	14	0.9
N#C/C(=C\c1ccc(Cl)cc1)c1n[nH]c(Cn2cncn2)n1	0.7	30	68*	0.3
CCOC(=O)c1c(NC=O)sc2c1CCC2	1.1	-7	-38	1.4
SMILES	CYP2C19 activ	CYP2C19 inh	CYP2C9 inh	CYP2C9 activ
CCSC1=C(C#N)C(c2ccc(F)cc2)CC(=O)N1 (stereo not given)	0.6	38	10	0.9
CCOC(=O)c1cnn(-c2ccccc2)c1N	0.9	10	3	1
O=C(OCC(=O)N1CCN(C(=O)c2ccco2)CC1)c1ccccc1C(=O)c1ccc(Cl)cc1	0.8	21	31	0.7
CCCCNC(=O)CSc1nc2cc(OC)c(OC)cc2c(=O)n1Cc1ccc(OC)cc1	0.7	34	68*	0.3
COC(=O)c1ccccc1NC(=S)NC(=O)C1CC1	0.5	52*	26	0.7
CC(C)c1ccc(OCC(O)CN2CCN(c3ccccc3)CC2)cc1 (stereo not given)	0.7	35	12	0.9
Cc1ccc(C(C2C(=O)CC(C)(C)CC2=O)C2C(=O)CC(C)(C)CC2=O)s1	0.8	19	0	1
Cc1ccc(C(=O)NC(=S)Nc2ccc(S(=O)(=O)N(C)c3ccccc3)cc2)cc1	1	5	5	0.9
COc1cccc(C2=NOC(C(=O)Nc3ccc(OC)c(OC)c3)C2)c1 (stereo not given)	0.9	13	-12	1.1
N#CCCn1nc(-c2ccccc2)cc1-n1c(C(F)(F)F)nc2ccccc21	0.1	87*	96*	0
Cc1ccc(-n2ncc(C(=O)O)c2C2CCN(C(=O)OC(C)(C)C)CC2)cc1	1.1	-6	17	0.8
COC(=O)CCC(=O)c1oc2ccc(Cl)cc2c1NC(=O)CCCN1C(=O)c2ccccc2C1=O	0.3	67*	80*	0.2
COc1cc(-c2nnc(SC/C=C/c3ccccc3)n2N)cc(OC)c1OC	0.9	14	7	0.9
CSc1nc2ccc(S(=O)(=O)N3CCOCC3)cc2s1	0	100*	63*	0.4
COCCCNc1ccnc2c(Cl)cccc12	0.8	21	5	0.9
O=S(=O)(NCc1ccncc1)c1ccccc1	0.1	91*	33	0.7
O=C(NCCSc1ccccc1)c1cccnc1	0.6	40	22	0.8
O=C(CN1C(=O)C2C3C=CC(C3)C2C1=O)N1CCc2ccccc2C1 (stereo not given)	1.1	-8	-14	1.1
O=C1C(Cl)=C(N2CCCCC2)C(=O)N1c1ccccc1	0.7	25	11	0.9
CCCNS(=O)(=O)c1ccc(NC(=O)c2ccccn2)cc1	0.4	57*	85*	0.1
Cc1cc(OCC(=O)NCCN2CCOCC2)ccc1Br	0.2	85*	-9	1.1
COc1ccc(NC(=O)CSc2nnc(CNC(=O)c3ccco3)n2-c2ccccc2OC)cc1	1	5	30	0.7
Cc1ccc(-c2nc(C3CCCN(S(=O)(=O)c4ccc(C(C)(C)C)cc4)C3)no2)cc1 (stereo not given)	0.9	5	-33	1.3
COc1cccc(-c2csc(N3CCN(Cc4ccccc4)CC3)n2)c1	0.9	13	24	0.8
CCCCOc1ccc(Cl)cc1CSc1n[nH]c(C)n1	0.2	85*	64*	0.4
SMILES	CYP2C19 activ	CYP2C19 inh	CYP2C9 inh	CYP2C9 activ
CC1(C)Cc2nc(N)c(C(=O)NCCO)cc2CO1	1.1	-6	16	0.8
CC(=O)Nc1cccc(N(C)C)c1	1	-1	-1	1
COc1ccc(NC(=O)CN(C)S(=O)(=O)c2cccs2)cc1	0.6	44	49	0.5
COc1ccc(NC(=O)CSc2nc3ccccc3c(=O)n2CCCN2CCCCC2)c(OC)c1	0.4	64*	16	0.8
Cc1ccnc(NC2(C(F)(F)F)N=C(c3ccccc3)NC2=O)c1 (stereo not given)	0.9	10	-2	1
CCC(=O)N=c1sc2c(C)cc(C)cc2n1CC(=O)OC	0.7	26	-3	1
O=[N+]([O-])c1cc(-n2cnnn2)ccc1N1CCC(Cc2ccccc2)CC1	0.6	42	62*	0.4
COc1ccc(Cn2nnnc2CN(Cc2cc3cccc(C)c3[nH]c2=O)C2CCCC2)cc1	0.5	47	61*	0.4

Source: PubChem
